This passage reports residual activity results from ChEMBL document CHEMBL2218924, “A broad activity screen in support of a chemogenomic map for kinase signalling research and drug discovery” (Biochem J, 2013).

As a reminder, the residual activity is the signal under treatment as a percentage of the control signal.

Experiment [1] has as its target T1, Ephrin type-A receptor 3 (Homo sapiens) (UniProt P29320).
T1 sequence (whole entry): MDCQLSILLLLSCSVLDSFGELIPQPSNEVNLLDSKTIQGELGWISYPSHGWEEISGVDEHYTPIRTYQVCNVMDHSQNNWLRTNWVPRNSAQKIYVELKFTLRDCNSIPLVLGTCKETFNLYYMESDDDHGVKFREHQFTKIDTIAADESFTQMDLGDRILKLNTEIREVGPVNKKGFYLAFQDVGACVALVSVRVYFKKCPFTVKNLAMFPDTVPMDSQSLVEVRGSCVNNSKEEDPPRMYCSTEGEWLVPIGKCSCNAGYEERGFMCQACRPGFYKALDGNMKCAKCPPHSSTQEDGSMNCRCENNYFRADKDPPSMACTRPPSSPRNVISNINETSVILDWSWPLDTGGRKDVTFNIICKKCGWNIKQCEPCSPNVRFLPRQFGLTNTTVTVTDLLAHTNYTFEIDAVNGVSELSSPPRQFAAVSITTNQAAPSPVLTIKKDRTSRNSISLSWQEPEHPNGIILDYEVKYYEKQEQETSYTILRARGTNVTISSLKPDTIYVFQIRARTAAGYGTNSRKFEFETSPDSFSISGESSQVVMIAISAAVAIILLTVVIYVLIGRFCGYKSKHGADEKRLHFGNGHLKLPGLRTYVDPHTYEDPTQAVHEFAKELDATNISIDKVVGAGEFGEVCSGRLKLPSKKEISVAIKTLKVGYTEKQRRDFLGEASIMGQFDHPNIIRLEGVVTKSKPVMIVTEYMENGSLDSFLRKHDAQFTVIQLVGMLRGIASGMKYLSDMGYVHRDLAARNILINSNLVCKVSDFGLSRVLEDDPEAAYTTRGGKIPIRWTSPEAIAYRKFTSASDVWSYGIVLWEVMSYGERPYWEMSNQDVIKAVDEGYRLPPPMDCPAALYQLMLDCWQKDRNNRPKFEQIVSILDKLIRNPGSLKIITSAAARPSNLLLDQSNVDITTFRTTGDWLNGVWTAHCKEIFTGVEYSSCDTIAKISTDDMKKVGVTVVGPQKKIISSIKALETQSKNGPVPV
The following applies: at 10 µM.

Experiment [2] addresses Ephrin type-A receptor 4 (Homo sapiens) (UniProt P54764). Particulars: at 1 µM.
Experiment [3] shares this target. The following applies: at 10 µM.
Experiment [4] concerns the target Ephrin type-A receptor 5 (Homo sapiens) (UniProt P54756). The following applies: at 1 µM.
The target is the same in experiment [5]. The following applies: at 10 µM.
Experiment [6] concerns the target Ephrin type-A receptor 7 (Homo sapiens) (UniProt Q15375). Particulars: at 1 µM.
Experiment [7] has the same target. The following applies: at 10 µM.
For experiment [8], the target named is T2, Ephrin type-A receptor 8 (Homo sapiens) (UniProt P29322).
T2 sequence (whole entry): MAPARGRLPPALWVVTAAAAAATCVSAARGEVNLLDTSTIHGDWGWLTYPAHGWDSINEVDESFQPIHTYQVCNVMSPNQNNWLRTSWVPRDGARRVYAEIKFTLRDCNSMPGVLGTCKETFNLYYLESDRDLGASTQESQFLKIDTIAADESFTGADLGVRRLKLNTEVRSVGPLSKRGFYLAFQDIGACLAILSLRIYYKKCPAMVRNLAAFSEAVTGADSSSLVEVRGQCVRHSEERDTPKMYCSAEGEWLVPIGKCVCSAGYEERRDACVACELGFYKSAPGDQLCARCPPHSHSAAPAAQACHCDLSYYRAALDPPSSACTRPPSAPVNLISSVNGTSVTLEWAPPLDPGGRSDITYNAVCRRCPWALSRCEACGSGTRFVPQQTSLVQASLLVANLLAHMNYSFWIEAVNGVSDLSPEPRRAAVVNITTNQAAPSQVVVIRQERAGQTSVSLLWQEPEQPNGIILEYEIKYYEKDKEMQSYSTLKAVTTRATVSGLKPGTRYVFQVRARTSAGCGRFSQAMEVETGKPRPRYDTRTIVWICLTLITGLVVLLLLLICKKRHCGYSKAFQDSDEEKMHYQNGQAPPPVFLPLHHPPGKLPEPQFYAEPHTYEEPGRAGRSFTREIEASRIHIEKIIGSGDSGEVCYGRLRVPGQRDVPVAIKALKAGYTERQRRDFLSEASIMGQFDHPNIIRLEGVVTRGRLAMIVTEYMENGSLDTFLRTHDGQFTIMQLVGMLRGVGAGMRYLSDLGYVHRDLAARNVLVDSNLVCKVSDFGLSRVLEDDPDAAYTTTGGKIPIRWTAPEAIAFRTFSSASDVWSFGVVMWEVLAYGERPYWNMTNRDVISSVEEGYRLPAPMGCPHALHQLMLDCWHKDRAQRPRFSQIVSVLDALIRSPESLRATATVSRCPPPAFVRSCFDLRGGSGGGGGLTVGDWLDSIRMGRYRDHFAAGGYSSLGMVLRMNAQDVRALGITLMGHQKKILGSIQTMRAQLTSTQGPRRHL
The following applies: at 1 µM.

In experiment [9] the target is T2, Ephrin type-A receptor 8 (Homo sapiens). The following applies: at 10 µM.
Experiment [10] deals with T3, Ephrin type-B receptor 1 (Homo sapiens) (UniProt P54762).
T3 sequence (whole entry): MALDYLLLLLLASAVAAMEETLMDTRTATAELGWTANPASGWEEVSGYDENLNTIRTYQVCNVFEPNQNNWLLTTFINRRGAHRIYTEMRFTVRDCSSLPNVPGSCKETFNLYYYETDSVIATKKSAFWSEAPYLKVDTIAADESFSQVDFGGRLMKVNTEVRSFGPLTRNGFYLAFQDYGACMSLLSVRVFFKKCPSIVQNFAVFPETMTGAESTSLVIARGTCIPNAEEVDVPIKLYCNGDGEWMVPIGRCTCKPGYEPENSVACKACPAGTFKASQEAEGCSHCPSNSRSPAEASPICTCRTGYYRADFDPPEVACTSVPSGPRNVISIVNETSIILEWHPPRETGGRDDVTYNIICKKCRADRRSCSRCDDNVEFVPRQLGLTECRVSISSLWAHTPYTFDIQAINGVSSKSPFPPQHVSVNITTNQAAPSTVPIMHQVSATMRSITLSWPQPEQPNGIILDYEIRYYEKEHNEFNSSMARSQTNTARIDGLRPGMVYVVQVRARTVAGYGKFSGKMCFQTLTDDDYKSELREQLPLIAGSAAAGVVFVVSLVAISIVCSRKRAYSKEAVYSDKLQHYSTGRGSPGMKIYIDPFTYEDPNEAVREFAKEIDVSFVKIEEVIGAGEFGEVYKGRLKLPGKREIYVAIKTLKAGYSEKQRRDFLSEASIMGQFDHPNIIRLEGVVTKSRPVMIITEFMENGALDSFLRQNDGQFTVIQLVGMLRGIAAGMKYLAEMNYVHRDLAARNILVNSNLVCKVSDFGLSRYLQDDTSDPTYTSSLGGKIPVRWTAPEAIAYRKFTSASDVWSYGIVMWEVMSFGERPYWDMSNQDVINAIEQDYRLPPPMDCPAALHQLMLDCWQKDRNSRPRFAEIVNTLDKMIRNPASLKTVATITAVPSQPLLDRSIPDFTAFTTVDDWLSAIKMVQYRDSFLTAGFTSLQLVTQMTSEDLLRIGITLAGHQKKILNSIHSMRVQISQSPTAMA
Particulars: at 1 µM.

Chain of Ephrin type-A receptor 7 (Homo sapiens) (Q15375 28-998 limits assumed): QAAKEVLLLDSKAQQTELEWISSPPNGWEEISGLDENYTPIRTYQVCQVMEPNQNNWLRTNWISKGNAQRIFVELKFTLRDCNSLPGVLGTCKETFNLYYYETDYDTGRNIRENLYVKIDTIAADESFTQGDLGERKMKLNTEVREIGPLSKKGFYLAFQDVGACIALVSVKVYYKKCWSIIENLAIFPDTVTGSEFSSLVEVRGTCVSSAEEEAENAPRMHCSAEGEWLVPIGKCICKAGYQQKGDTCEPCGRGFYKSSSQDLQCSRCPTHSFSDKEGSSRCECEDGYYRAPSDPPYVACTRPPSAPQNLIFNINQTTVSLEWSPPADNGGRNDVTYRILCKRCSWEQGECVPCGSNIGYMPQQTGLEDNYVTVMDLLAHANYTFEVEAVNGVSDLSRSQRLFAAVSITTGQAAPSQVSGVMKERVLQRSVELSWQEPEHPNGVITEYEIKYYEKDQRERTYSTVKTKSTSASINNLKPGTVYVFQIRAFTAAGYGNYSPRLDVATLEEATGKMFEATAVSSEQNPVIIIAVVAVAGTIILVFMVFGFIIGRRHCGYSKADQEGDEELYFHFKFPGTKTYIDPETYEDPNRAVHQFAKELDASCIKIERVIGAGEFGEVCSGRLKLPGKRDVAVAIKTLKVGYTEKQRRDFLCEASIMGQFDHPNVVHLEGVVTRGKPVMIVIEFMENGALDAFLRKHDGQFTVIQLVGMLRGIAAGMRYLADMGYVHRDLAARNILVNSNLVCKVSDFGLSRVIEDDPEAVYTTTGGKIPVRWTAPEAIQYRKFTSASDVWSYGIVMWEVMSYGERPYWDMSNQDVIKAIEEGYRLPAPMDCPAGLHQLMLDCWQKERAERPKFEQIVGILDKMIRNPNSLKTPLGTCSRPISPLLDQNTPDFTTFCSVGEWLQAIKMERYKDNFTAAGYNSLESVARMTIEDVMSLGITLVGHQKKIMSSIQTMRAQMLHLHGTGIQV
Chain of Ephrin type-A receptor 5 (Homo sapiens) (P54756 whole entry): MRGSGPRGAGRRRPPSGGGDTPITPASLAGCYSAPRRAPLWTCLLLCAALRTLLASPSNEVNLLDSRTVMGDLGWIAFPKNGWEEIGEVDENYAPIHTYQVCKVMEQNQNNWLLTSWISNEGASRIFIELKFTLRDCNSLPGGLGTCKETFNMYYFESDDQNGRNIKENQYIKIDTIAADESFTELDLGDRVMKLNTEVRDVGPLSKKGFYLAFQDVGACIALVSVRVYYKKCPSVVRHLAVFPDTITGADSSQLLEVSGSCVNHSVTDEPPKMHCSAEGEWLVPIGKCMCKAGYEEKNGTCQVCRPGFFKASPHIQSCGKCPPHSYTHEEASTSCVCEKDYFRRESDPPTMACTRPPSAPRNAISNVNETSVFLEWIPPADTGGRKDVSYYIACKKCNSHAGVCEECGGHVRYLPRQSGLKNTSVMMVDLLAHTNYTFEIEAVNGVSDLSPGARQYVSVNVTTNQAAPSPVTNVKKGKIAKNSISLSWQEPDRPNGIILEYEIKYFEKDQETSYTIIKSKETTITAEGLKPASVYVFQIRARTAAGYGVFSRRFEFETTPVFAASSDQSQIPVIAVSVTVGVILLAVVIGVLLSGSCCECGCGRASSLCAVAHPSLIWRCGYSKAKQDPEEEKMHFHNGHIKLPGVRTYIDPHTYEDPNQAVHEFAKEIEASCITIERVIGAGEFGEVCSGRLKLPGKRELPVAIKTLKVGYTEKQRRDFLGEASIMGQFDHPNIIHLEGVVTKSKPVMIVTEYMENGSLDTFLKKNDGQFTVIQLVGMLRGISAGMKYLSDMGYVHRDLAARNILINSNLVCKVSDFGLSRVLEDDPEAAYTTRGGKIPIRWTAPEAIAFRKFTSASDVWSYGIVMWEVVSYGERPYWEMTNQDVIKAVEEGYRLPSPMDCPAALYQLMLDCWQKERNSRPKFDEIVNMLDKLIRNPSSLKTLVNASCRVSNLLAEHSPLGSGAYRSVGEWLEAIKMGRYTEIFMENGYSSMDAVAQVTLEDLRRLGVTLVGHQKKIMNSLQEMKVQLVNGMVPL
Chain of Ephrin type-A receptor 4 (Homo sapiens) (P54764 whole entry): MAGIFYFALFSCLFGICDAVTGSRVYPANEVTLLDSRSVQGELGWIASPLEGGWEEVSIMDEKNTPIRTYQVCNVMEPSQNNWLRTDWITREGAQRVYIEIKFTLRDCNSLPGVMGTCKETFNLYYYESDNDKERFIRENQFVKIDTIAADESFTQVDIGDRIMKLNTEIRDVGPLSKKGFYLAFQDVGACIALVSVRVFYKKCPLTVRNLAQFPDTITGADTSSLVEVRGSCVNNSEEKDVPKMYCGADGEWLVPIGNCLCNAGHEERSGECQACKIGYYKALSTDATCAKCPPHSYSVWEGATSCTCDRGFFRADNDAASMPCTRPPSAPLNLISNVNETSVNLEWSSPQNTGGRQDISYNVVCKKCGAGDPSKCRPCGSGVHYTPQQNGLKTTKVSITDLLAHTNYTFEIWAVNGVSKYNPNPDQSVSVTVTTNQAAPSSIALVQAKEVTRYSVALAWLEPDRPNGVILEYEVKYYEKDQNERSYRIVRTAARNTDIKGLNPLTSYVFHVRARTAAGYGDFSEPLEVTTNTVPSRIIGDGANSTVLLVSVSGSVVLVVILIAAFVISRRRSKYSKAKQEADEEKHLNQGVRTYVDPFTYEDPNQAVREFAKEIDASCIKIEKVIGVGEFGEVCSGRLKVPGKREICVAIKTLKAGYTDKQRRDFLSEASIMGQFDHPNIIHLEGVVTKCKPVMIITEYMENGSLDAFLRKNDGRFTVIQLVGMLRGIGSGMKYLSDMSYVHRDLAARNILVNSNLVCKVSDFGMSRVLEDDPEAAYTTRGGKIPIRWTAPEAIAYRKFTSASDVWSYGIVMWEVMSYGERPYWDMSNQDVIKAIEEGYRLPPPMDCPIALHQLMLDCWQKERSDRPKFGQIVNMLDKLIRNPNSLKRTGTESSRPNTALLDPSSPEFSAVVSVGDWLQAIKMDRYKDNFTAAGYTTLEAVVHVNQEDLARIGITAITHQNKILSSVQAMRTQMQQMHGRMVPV

Consider `Cc1nc(-c2ccccc2)c(-c2ccncc2)o1`, for which the residual activity in [1] stood at 77%; in [2], 109%; in experiment [3], 102%; in [4], 35%; in experiment [5], 29%; in experiment [6] it was 94%. Besides, the residual activity in experiment [7] turned out to be 89%; in experiment [8], 65%; in experiment [9], 54%; in experiment [10], 63%.
